# Measured values reported in PubChem BioAssay AID1259313 (Sanford-Burnham Center for Chemical Genomics, 2017).
# The campaign covered roughly 340,000 compounds. About 8,500 (2.5%) were called active.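 The calls were made as follows: active = melting temperature shift of at least 10% of the positive control shift, at one fixed dose; inactive = the rest.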 Only a selection was taken, and actives are over-represented in it overall.
# Tested on: Glutamate receptor ionotropic, NMDA 3A (GRIN3A) ligand-binding domain
# Experiment: NR3A LBD thermal stabilization by compounds – biophysical, differential scanning fluorimetry, uHTS, primary screen (AID 1259313)
# Conditions: at 25 µM, active compounds read high, 0% = protein alone, 100% = glycine-bound protein
row,Structure (SMILES),Tm shift relative to glycine control
1,C=CCc1cccc2cc(C(=O)NC3CCCC3)c(=O)oc12,-0.75% (inactive)
2,CCOC(=O)CCCCCC(=O)Nc1ccc2c(c1)CC(=O)N([C@@H](C)CO)C[C@H](C)[C@@H](CN(C)Cc1ccccc1)O2,0.56% (inactive)
3,O=C(CCCCCn1c(=S)[nH]c2cc3c(cc2c1=O)OCO3)N1CCN(c2ccc(F)cc2)CC1,11.6% (active)
4,CCCc1nc(SCC(=O)Nc2ccc(S(=O)(=O)N(C)C)cc2)c2ccccc2n1,17.5% (active)
5,O=C(Nc1ccc(Cl)cc1)Nc1ccc(C(=O)N2CCOCC2)cc1,2.25% (inactive)
6,Cc1ccc(N2CC(C(=O)NCCS(=O)(=O)N3CCN(c4ccccc4)CC3)CC2=O)cc1 (stereo unspecified),0.09% (inactive)
7,COc1cccc(CC2(CO)CCCN(CC3=Cc4cc(OC)ccc4OC3)C2)c1 (stereo unspecified),-4.46% (inactive)
8,O=c1[nH]c(CSc2ncc(-c3ccc(F)cc3)n2Cc2ccco2)nc2ccccc12,-0.27% (inactive)
9,CC(NC(=O)Nc1ccccc1)c1ccccc1 (stereo unspecified),-5.71% (inactive)
10,Cc1cc(C)cc(NS(=O)(=O)Cc2ccccc2)c1,1.07% (inactive)
11,CN(C)c1nc(=Nc2cccc(Cl)c2)ss1,-11% (inactive)
12,NC(=O)c1oc2ccccc2c1NC(=O)Cc1ccccc1,-1.3% (inactive)
13,O=C(N/N=C/c1ccc([N+](=O)[O-])cc1)c1c[nH]c2ccccc12,26.3% (active)
14,Cc1cccc([C@H]2[C@@H]3C=CC[C@@H](C)[C@@H]3C(=O)N2Cc2ccccc2)c1,0.67% (inactive)
15,COC(=O)[C@]1(Cc2ccccc2)N[C@H](CN(C)S(=O)(=O)c2ccc(OC(F)(F)F)cc2)[C@@H]2C(=O)N(Cc3ccccc3)C(=O)[C@@H]21,18.1% (active)
16,COc1ccc(CCNC(=O)CCNS(=O)(=O)c2cc(Br)cnc2N)cc1OC,11% (active)
17,O=C(O)C#Cc1cccc2ccccc12,-2.09% (inactive)
18,N#Cc1c(N)n(CCOC(=O)c2ccc(Cl)cc2)c2nc3ccccc3nc12,35.9% (active)
19,COc1ccc(Br)cc1C(=O)NC(=S)Nc1cc(-c2nc3ccccc3[nH]2)ccc1C,25.9% (active)
20,CCOc1ccc(-c2cc(C(=O)N/N=C/c3ccc(O)cc3)c3ccccc3n2)cc1,3.69% (inactive)
21,COc1ccc(C(=O)CC(=O)C(=O)Nc2cc([N+](=O)[O-])ccc2OC)cc1,2.73% (inactive)
22,O=C(Nc1nnc(SCc2ccccc2Cl)s1)c1cccc([N+](=O)[O-])c1,-14.6% (inactive)
23,CC(=O)N1CCN(CC(C)(C)NS(=O)(=O)c2ccc(C)cc2)CC1,1.96% (inactive)

row,Structure (SMILES),Tm shift relative to glycine control
1,O=C(Nc1ccccc1)Nc1nnc(COc2ccccc2F)s1,38.9% (active)
2,CCc1ccc(Oc2coc3cc(O)ccc3c2=O)cc1,-1.09% (inactive)
3,CC(C)(C)NC(=O)NC(=O)COC(=O)C1c2ccccc2Oc2ccccc21,-5.02% (inactive)
4,Cc1cc(C)nc(SCc2cn3c(C)cc(C)nc3n2)n1,-0.2% (inactive)
5,Cc1cc(C)cc(OCC(=O)OCC(=O)NC2CCCC2)c1,1.75% (inactive)
6,O=c1c2ccccc2nc2n1C(CSCc1cccc(C(F)(F)F)c1)CS2 (stereo unspecified),16.1% (active)
7,CC1(C)C/C(=C(/C#N)C(N)=O)CCO1,1.51% (inactive)
8,COc1ccc2nc(Nc3nc(-c4ccncc4)cs3)sc2c1,23.1% (active)
9,CC[C@]1(C(=O)OC)[C@H]2C(=O)N(Cc3ccccc3)C(=O)[C@H]2[C@H]2CN=C(SCc3ccccc3)N21,-1.15% (inactive)
10,COC(=O)c1ccc(NC(=O)c2ccccc2NS(=O)(=O)c2ccccc2)cc1,2.17% (inactive)
11,COc1ccccc1NC(=O)CN(c1ccccc1OC)S(=O)(=O)c1ccccc1,0.31% (inactive)
12,COc1cccc(/C=N/Nc2cc(C)nc(-c3ccccc3O)n2)c1O,30.6% (active)
13,Cc1nc2ccccc2nc1N/N=C/c1ccc(O)cc1O,34.3% (active)
14,CCSc1nnc(SCC(=O)NNC(=O)c2ccccc2F)s1,0.44% (inactive)
15,O=C1CN(C(=O)CN2C(=O)NC3(CCCCC3)C2=O)c2ccccc2N1,-0.31% (inactive)
16,COc1cc(NS(=O)(=O)c2ccc(NC(=S)NC(=O)c3ccccc3)cc2)nc(OC)n1,-2.53% (inactive)
17,O=C(Nc1ccccc1-c1ccccc1)c1ccccc1[N+](=O)[O-],-0.71% (inactive)
18,C/C(=N/Nc1ccc(Cl)cc1)c1cnnc(-c2ccccc2)n1,10.3% (active)
19,COc1cccc(NC(=O)CN(C)C(=O)/C=C/c2cc(OC)ccc2OC)c1,-3.12% (inactive)
20,CC(=O)c1cccc(NC(=S)N2CCN(S(C)(=O)=O)CC2)c1,-1.28% (inactive)
21,Cc1nnc(NC2=NCCCCC2)o1,-2% (inactive)
22,COc1ccc(Br)cc1/C=N/NC(=O)c1cccc(S(=O)(=O)N2CCOCC2)c1,-9.01% (inactive)
23,COc1ccc(C(CNC(=O)c2ccc(S(=O)(=O)Nc3ccccc3C)cc2)N2CCOCC2)cc1 (stereo unspecified),2.35% (inactive)

row,Structure (SMILES),Tm shift relative to glycine control
1,COc1ccc(Nc2cc(=O)oc3ccccc23)cc1,13.9% (active)
2,Cc1c(C(=O)NNC(=O)c2ccncc2)oc2ccccc12,2.4% (inactive)
3,C/C(=N\NS(=O)(=O)c1ccc(Cl)cc1)c1ccc(NC(=O)c2ccco2)cc1,-5.45% (inactive)
4,O=c1[nH]cnc(O)c1C(c1ccc(F)cc1)c1c(O)nc[nH]c1=O,0.87% (inactive)
5,COC(=O)c1cc(S(=O)(=O)N2CCN(c3cc(C)ccc3C)CC2)c[nH]1,-17% (inactive)
6,O=C(Nc1ccc(C2CC2(Cl)Cl)cc1)c1cccc([N+](=O)[O-])c1 (stereo unspecified),-0.36% (inactive)
7,CCc1ccnc(NS(=O)(=O)c2ccc3c(c2)OCCO3)c1,-2.2% (inactive)
8,CC(=O)c1c(C)[nH]c(C(=O)OCC(=O)Nc2sc3c(c2C#N)CCCC3)c1C,4.13% (inactive)
9,Cc1cc(NC(=O)COc2ccc([N+](=O)[O-])cc2)no1,1.03% (inactive)
10,CC(NC(=O)c1ccccc1SCC(=O)N1CCCC1)c1ccccc1 (stereo unspecified),1.13% (inactive)
11,O=C1NC(c2ccc(-c3ccccc3[N+](=O)[O-])o2)C(C(=O)c2ccc(Cl)cc2)C(O)(C(F)(F)F)N1 (stereo unspecified),-17.2% (inactive)
12,CCCc1ccc(OCCNC(=O)c2ccccc2Br)cc1,-0.74% (inactive)
13,CCOC(=O)c1ccc(NC(=O)CNC(=O)c2ccco2)cc1,-0.36% (inactive)
14,CCN(CC)CC(=O)c1c[nH]c2ccc(OC)cc12,-2.92% (inactive)
15,CCNc1nc(NC(C)C)nc(N2CC(=O)N(CC(=O)OCC)C2=N)n1,-4.17% (inactive)
16,CCc1ccc(NC(=O)C(=O)NNC(=O)c2cccs2)cc1,-14.4% (inactive)
17,COC1=CCC2([N+](=O)[O-])CN(CC(=O)O)CC1([N+](=O)[O-])C2 (stereo unspecified),-3.94% (inactive)
18,Cc1ccc2nc(/C(C#N)=C\c3ccc(OC(=O)c4cccs4)cc3)[nH]c2c1,-1.46% (inactive)
19,CC1CCCN(C(=O)Cn2c(=O)oc3cc(S(=O)(=O)N4CCCCC4C)ccc32)C1 (stereo unspecified),-0.87% (inactive)
20,COc1ccc(N(CC(=O)NC2CCCCCCC2)S(=O)(=O)c2c(C)nn(C)c2C)cc1,-1.2% (inactive)
21,CCOC(=O)N1CCN(C(=O)COc2ccc3oc4c(c3c2)CCCC4)CC1,1.71% (inactive)
22,O=C(CSc1ccccn1)Nc1nc2c(ccc3ccccc32)s1,-2.83% (inactive)
23,CC(C)c1c(C(=O)N/N=C/c2ccc(-c3ccccc3)cc2)nnn1-c1nonc1N,1.62% (inactive)

row,Structure (SMILES),Tm shift relative to glycine control
1,CC1CC1C(=O)OCC(=O)c1c(N)n(C)c(=O)n(C)c1=O (stereo unspecified),-0.75% (inactive)
2,CC(C)C[C@H](NC(=O)N1CCn2c1nc1ccccc12)C(=O)NC1CC1,-0.74% (inactive)
3,Cc1ccc(-n2nc3c(=O)n(C(C)C(=O)NCc4ccc5c(c4)OCO5)nc(C)c3c2C)cc1 (stereo unspecified),0% (inactive)
4,CCCC(=O)Nc1ccc(C(=O)N/N=C/c2ccc[nH]2)cc1,0.18% (inactive)
5,CCC(C(=O)OCC(=O)Nc1ccc(C(=O)Nc2ccc(OC)cc2)cc1)c1ccccc1 (stereo unspecified),22.5% (active)
6,CCCOc1ccc(C(=O)NCCc2ccccc2)cc1,25.8% (active)
7,O=c1[nH]c2c(c(=O)n1-c1ccccc1)CCO2,1.26% (inactive)
8,CSc1ccc(/C=N\NC(=O)CC(=O)NC(C)C)cc1,-7.31% (inactive)
9,Cc1ccc(S(=O)(=O)N2CCN=C2SCc2c(F)cccc2Cl)cc1,0.68% (inactive)
10,Cc1cccc(CSc2ccc(-c3cccs3)nn2)c1,-7.55% (inactive)
11,Oc1[nH]c2ccccc2c1N=Nc1c(F)c(F)c(F)c(F)c1F,9.33% (inactive)
12,Cc1ccc(CNC(=O)CSc2nnc3c(n2)[nH]c2ccc(F)cc23)cc1,2.6% (inactive)
13,COc1ccc(S(=O)(=O)Nc2ccc(O)c(Sc3nc4ccccc4s3)c2)cc1,11.6% (active)
14,O=C(CCNC(=O)c1ccc(Br)cc1)Nc1cccc(S(=O)(=O)N2CCCCC2)c1,-8.95% (inactive)
15,CS/C(=C\[N+](=O)[O-])Nc1ccc(C)cc1,-1.04% (inactive)
16,CN(C)S(=O)(=O)Oc1ccccc1C(=O)Nc1ccccc1Cl,-0.92% (inactive)
17,O=S(=O)(NC1CCCCC1N1CCN(c2ccccc2F)CC1)c1ccccc1 (stereo unspecified),-1.62% (inactive)
18,COc1ccccc1CNS(=O)(=O)c1ccc2c(c1)NC(=O)CS2,1.27% (inactive)
19,S=C(Nc1cccc(Cl)c1)Nc1ccc2cn[nH]c2c1,13% (active)
20,Cc1ccc(-c2nn(-c3ccccc3)cc2/C=C2\SC(=S)N(CCCCCC(=O)O)C2=O)o1,-394% (inactive)
21,Cc1cc(Cl)c2oc(C(=O)NC(C)c3ccncn3)c(C)c2c1 (stereo unspecified),-2.04% (inactive)
22,CNC1(c2nnnn2-c2c(C)cccc2C)CCOC(C)(C)C1 (stereo unspecified),0.08% (inactive)
